Results published in PubChem BioAssay (Tox21).
Where “and” joins values, the source holds several entries; their conditions need not be identical. Equal entries are not always repeated. Inconclusive results are not listed. Entries that show only a call come without a potency. Some compounds were tested as several samples or in several runs, with calls that do not always agree. Calls of active or inactive are those of the source. The call rests on the fitted dose curve; in most records, active means well fitted curve in the direction sought with a large enough effect in the repeat runs; inconclusive means weak or mixed curves; inactive means no such curve, though single readings can be large; an effect the other way counts as inactive or inconclusive.

What was measured:
[1] = qHTS RealTime-Glo MT Cell Viability Assay in HEK293 cells - 40 hour (AID 1224874); conditions: RealTime-Glo luminescence; max response: stronger effect = lower value; further: nearly all actives have a fitted effect of over 50% in size; further: potency means the concentration at half of the fitted maximal effect
Method in brief: (§1)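 HEK293 + NanoLuc + prosubstrate, 600 cells/well; 5 h, 37 C/5% CO2; compound 23 nL in DMSO by pintool; 37 C; luminescence read at 0, 8, 16, 24, 32 and 40 h time points.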

[2] = A CellTox Green Cytotoxicity Assay to monitor cytotoxicity in HEK293 cells - 24 hour (AID 1224875); further: nearly all actives have a fitted effect of over 45% in size; further: potency means the concentration at half of the fitted maximal effect
Method in brief: (§2)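 Tox21 screen in HEK293: membrane-impermeant cyanine dye fluoresces on binding dead-cell DNA; compound pinned 5 h post-seeding, plates held at 37 C, signal read repeatedly through 40 h.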

[3] = A CellTox Green Cytotoxicity Assay to monitor cytotoxicity in HepG2 cells - 16 hour (AID 1224876); further: nearly all actives have a fitted effect of over 45% in size; further: potency means the concentration at half of the fitted maximal effect
Method in brief: (§3)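 Measurements at 0, 8, 16, 24, 32 and 40 h of treatment captured CellTox Green fluorescence in HepG2 cells that had been co-plated with reagent and preincubated 5 h at 37 C/5% CO2.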

[4] = qHTS RealTime-Glo MT Cell Viability Assay in HepG2 cells - 32 hour (AID 1224877); further: nearly all actives have a fitted effect of over 55% in size; further: potency means the concentration at half of the fitted maximal effect
Method in brief: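 Luminescence read-out: viable HepG2 cells reduce a prosubstrate to a NanoLuc substrate, giving a signal proportional to live cell number. Reads taken at 0, 8, 16, 24, 32 and 40 h of compound exposure at 37 C.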

[5] = A CellTox Green Cytotoxicity Assay to monitor cytotoxicity in HepG2 cells - 24 hour (AID 1224878); further: nearly all actives have a fitted effect of over 45% in size; further: potency means the concentration at half of the fitted maximal effect
Method in brief: as §3

[6] = A CellTox Green Cytotoxicity Assay to monitor cytotoxicity in HepG2 cells - 40 hour (AID 1224879); further: nearly all actives have a fitted effect of over 40% in size; further: potency means the concentration at half of the fitted maximal effect
Method in brief: as §3

[7] = qHTS RealTime-Glo MT Cell Viability Assay in HEK293 cells - 0 hour (AID 1224880); further: top concentration of the series differs between compounds; nearly all actives have a fitted effect of over 45% in size
Method in brief: as §1

[8] = A CellTox Green Cytotoxicity Assay to monitor cytotoxicity in HepG2 cells - 0 hour (AID 1224882); further: nearly all actives have a fitted effect of over 35% in size
Method in brief: as §3

[9] = A CellTox Green Cytotoxicity Assay to monitor cytotoxicity in HepG2 cells - 32 hour (AID 1224883); further: nearly all actives have a fitted effect of over 50% in size; further: potency means the concentration at half of the fitted maximal effect
Method in brief: as §3

[10] = A CellTox Green Cytotoxicity Assay to monitor cytotoxicity in HEK293 cells - 32 hour (AID 1224881); further: nearly all actives have a fitted effect of over 40% in size
Method in brief: as §2

Row | Structure (SMILES) | max response [1] | Potency [2] | Potency [3] | Potency [4] | Potency [5] | Potency [6] | Potency [7] | Potency [8] | Potency [9] | Potency [10] | Potency [1]
1 | CC1=CCC(=O)O1 | 8.04% (inactive) | inactive | inactive | inactive | inactive | inactive | inactive | inactive | inactive | – | –
2 | C=CC/C=C/C/C=C/C/C=C/C | 0% (inactive) | inactive | inactive | inactive | inactive | inactive | inactive | – | inactive | inactive | –
3 | Oc1c(Br)cc(Br)c2cccnc12 | – | inactive | inactive | inactive | inactive | inactive | inactive | – | inactive | inactive | 19 µM (active)
4 | CCCCCCCC(OC)OC | 5.48% (inactive) | inactive | inactive | inactive | inactive | inactive | inactive | – | inactive | inactive | –
5 | CC(=O)OC1CCCCC1 | -7.58% (inactive) | inactive | inactive | inactive | inactive | inactive | inactive | – | inactive | inactive | –
6 | CCc1ccc(C)nc1 | -9.25% (inactive) | inactive | inactive | inactive | inactive | inactive | inactive | inactive | inactive | inactive | –
7 | CCCCCCCCCCCCCCNCCO | – | 19 µM (active) | 10.7 µM (active) | 10.7 µM (active) | 7.56 µM (active) | 7.56 µM (active) | – | inactive | 7.56 µM (active) | – | 12 µM (active)
8 | CC(C)=C1CC[C@@H](C)CC1=O | 0.14% (inactive) | inactive | inactive | inactive | inactive | inactive | inactive | inactive | inactive | – | –
9 | CCCCCCCOC(=O)c1ccc(O)cc1 | – | inactive | inactive and 38.9 µM (active) | inactive | 24.5 µM (active) | 24.5 µM (active) | inactive | inactive | 24.5 µM (active) | – | 24.6 µM (active) and 19.5 µM (active)
10 | OCCCS | 7.88% (inactive) | inactive | inactive | inactive | inactive | inactive | inactive | inactive | inactive | – | –
11 | COC(=O)CC#N | 9.57% (inactive) | inactive | inactive | inactive | inactive | inactive | inactive | – | inactive | inactive | –
12 | O=C[C@H](O)[C@H](O)[C@H](O)CO | 0.822% (inactive) | inactive | inactive | inactive | inactive | inactive | inactive | – | inactive | – | –
13 | CO[Si](CCCNCCNCCN)(OC)OC | 4.89% (inactive) | inactive | inactive | inactive | inactive | inactive | inactive | inactive | inactive | – | –
14 | Cc1cccc(N(C)C)c1 | 7.91% (inactive) | inactive | inactive | inactive | inactive | inactive | inactive | inactive | inactive | inactive | –
15 | C[C@]12CC[C@H]3C(=CCc4cc(O)ccc43)[C@@H]1CCC2=O | – | inactive | inactive | inactive | inactive | – | inactive | inactive | – | inactive | 43.6 µM (active)
16 | Brc1ccccn1 | -0.513% (inactive) | inactive | inactive | inactive | inactive | inactive | inactive | – | inactive | inactive | –
17 | OCCCc1cccnc1 | -2.22% (inactive) | inactive | inactive | inactive | inactive | inactive | inactive | – | inactive | – | –
18 | CCCCCCCC/C=C\CCCCCCCC(=O)OCCOC(=O)CCCCCCC/C=C\CCCCCCCC | -19.3% (inactive) | inactive | inactive | inactive | inactive | inactive | – | inactive | inactive | inactive | –
19 | O=S(=O)(O)CCCN1CCOCC1 | 12.7% (inactive) | inactive | inactive | inactive | inactive | inactive | inactive | – | inactive | inactive | –
20 | CCC1(c2cnc[nH]2)Cc2ccccc2C1 | -4.11% (inactive) | inactive | inactive | inactive | inactive | inactive | inactive | – | inactive | inactive | –
21 | CCCOc1sc(C(=O)N2CCC(c3cc(CN)ccc3F)CC2)c(C)c1Br | – | 22.5 µM (active) | 20 µM (active) | 22.5 µM (active) | 20 µM (active) | 15.9 µM (active) | – | inactive | 17.9 µM (active) | – | 31.8 µM (active)
22 | C#CC(O)CCC (stereo not given) | 0.0439% (inactive) | inactive | inactive | inactive | inactive | inactive | inactive | inactive | inactive | – | –
